Results as given in PubChem BioAssay.
Measured potencies and affinities stand elsewhere. Activity calls are given as the source filed them. The limit is not given here; nearly all actives have IC50 up to about 0.91 µM.

target: Calcium-dependent protein kinase 4 (Plasmodium falciparum (isolate 3D7)) (UniProt Q8IBS5); test: PfCDPK4 kinase inhibitors, biochemical, TCAMS library (AID 1159588); settings: recombinant PfCDPK4, Kinase-Glo ATP depletion luminescence
Sequence (Q8IBS5 whole entry, looked up): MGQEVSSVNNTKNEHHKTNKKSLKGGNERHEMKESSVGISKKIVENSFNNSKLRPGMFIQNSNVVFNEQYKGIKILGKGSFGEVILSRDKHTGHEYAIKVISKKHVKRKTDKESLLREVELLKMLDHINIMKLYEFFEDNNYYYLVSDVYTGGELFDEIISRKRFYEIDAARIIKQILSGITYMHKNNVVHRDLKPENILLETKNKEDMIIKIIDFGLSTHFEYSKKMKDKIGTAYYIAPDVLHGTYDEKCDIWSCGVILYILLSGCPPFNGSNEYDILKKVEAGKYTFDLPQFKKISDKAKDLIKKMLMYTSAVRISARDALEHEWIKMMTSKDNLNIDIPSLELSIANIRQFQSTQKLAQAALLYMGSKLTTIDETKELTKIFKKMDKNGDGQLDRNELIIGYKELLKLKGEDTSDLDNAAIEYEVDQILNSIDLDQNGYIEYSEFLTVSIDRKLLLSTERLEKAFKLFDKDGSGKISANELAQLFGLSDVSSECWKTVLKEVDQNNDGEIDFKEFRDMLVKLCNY

outcome, inactive:
Cc1ccc2cc(NCCCCCCCCON3C(N)=NC(N)=NC34CCCCC4)ccc2n1
O=C(C1CCN(c2nnnn2-c2ccccc2)CC1)N1CCc2ccccc2C1
COc1cc2nc(N3CCN(C(=O)c4ccco4)CC3)nc(NCc3ccccc3)c2cc1OC
C[C@@H]1CN(c2cnn(C/C=C/c3ccc(NC(=O)c4ccc(Cl)cc4)cc3)c(=O)c2Cl)C[C@H](C)N1
O=C(N[C@@H](Cc1ccccc1)C(=O)NC1CCCCC1)c1ccc(O)c(-c2cccc(C(F)(F)F)c2)c1
CC(=O)Nc1ccc(NC(=O)c2cc(-c3cc(Cl)ccc3O)n[nH]2)cc1
CN1CCCN(c2ccnc3cc4c(cc23)N(C(=O)c2ccc(C(F)(F)F)cc2)CC4)CC1
N#Cc1ccc(-c2ccc(C(=O)NCCCCN3CCC(c4ccc5c(c4OCC(N)=O)CCCC5)CC3)cc2)cc1
NC(=O)c1cc2nc(Nc3ccc(F)cc3)nc(NC3CCC3)c2[nH]1
CC(C)COc1ccc(Cl)cc1Nc1nc(-c2nc3ccccc3[nH]2)cs1
Cc1cc(OCC2CCCO2)c2cc(NC(=O)C(=O)Nc3ccc4nc(C)cc(OCC5CCCO5)c4c3)ccc2n1 (stereo not given)
CC(C)Sc1nc2c(c(=O)n1Cc1ccco1)C1(CCCC1)Cc1ccccc1-2
Nc1c(Cl)cc(C(O)CNCCCCCCCCCc2ccccn2)cc1Cl (stereo not given)
COc1cc(NC(=O)/C=C/c2cccc3ccoc23)ccc1OCCN(C(C)C)C(C)C
Cc1ccc(N(CCC(=N)N)Cc2ccccc2)cc1
c1ccc2[nH]c(CN(Cc3nc4ccccc4[nH]3)Cc3nc4ccccc4[nH]3)nc2c1
COc1cc2ccccc2cc1OCCCN1CCN(CC(c2ccc(F)cc2)N2CCN(C(C)C)CC2)CC1 (stereo not given)
COc1ccc(CCNCCCCCNCCCc2ccc(Cl)cc2)cc1OC
Clc1cc(Cl)cc(Nc2ccnc(Nc3cc(Cl)cc(Cl)c3)n2)c1
CC(C)(C)C(=O)Oc1ccc(CC2NCCc3cc(OC(=O)C(C)(C)C)c(OC(=O)C(C)(C)C)cc32)cc1OC(=O)C(C)(C)C (stereo not given)
CSc1ccc(NC(=O)Nc2cc(C)nc3ccccc23)cc1
Cc1cc(C2CCN(CCCCNC(=O)c3ccc(-c4ccc(C(F)(F)F)cc4)cc3)CC2)c(C)cc1OCC(N)=O
COc1ccc(NC(=O)CCNc2cc(C)nc(NCc3ccccc3C)n2)cc1
O=C(NCC1CCC(C(=O)O)CC1)c1ccc(/C=C/C(=O)N2CCc3ccccc3C2c2ccc3c(c2)OCO3)cc1 (stereo not given)
O=C(C=Cc1cn(-c2ccccc2)nc1-c1ccccc1)N1CCN(c2ccncc2)CC1
O=c1ccc2ncc(Cl)c3c2n1CC3CN1CCC(NCc2cc3c(cn2)OCCO3)CC1 (stereo not given)
CC(C)NCc1ccc(-c2ccc(CN3CCCC(c4ccccc4)C3)cc2)c(C(=O)NC2Cc3ccccc3C2)c1 (stereo not given)
O=C(Nc1ccc(-c2nc3ccccc3[nH]2)cc1)C1CCCN(C2CCC2)C1 (stereo not given)
CCOC(=O)C(Oc1ccc2ccccc2c1)C(=O)OCC
CC(C)CNC(=S)N1CCCN(c2nc3ccc(Cl)cc3s2)CC1
O=C(CCc1ccccc1)NC(c1ccc(Cl)cc1)c1ccc2cccnc2c1O (stereo not given)
O=C(Nc1cccc(-c2cccc(-c3nc4ccc(C(F)(F)F)cc4[nH]3)c2)c1)c1ccoc1
COc1cc2nccc(Nc3cc(C)cc(O)c3)c2cc1OC
O=C(NC1CCN(CCC[C@]2(c3ccc(Cl)c(Cl)c3)CCCN(C(=O)c3ccccc3)C2)CC1)c1ccc(Cl)cc1
COc1cc(C)cc(CN2CCC(Cc3ccccc3)CC2)c1O
Cc1ccc(-n2c(Cc3cccc4ccccc34)nnc2SCCC#N)c(C)c1
O=C(NC1CCN(c2ccnc3cc(Cl)ccc23)C1)c1ccc(C(F)(F)F)cc1 (stereo not given)
O=C(Nc1cccc(-c2cccc(-c3ccc(F)cc3)n2)c1)c1ccc([N+](=O)[O-])o1
Nc1ncc(-c2ccc(NC(=O)Nc3cc(C(F)(F)F)ccc3F)cc2)c(N)n1
Nc1ncnc2nc(-c3ccc(F)cc3)cc(-c3ccc(NC(=O)c4ccccc4)cc3)c12
